Where “and” joins values, the source holds several entries; their conditions need not be identical. Identical values can stand only once. Compounds without any hit were thinned out: in the full panel of roughly 83,000, 20% have a hit.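 48-hour exposure, single concentration, 96-well plates; percent growth endpoint where 0 means no net growth. Active: below 10.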 A number with no mark means an inactive call.

The subject of the first test is SN12C renal. The test is described as follows: NCI-60 one-dose screen, 48 h (100 = growth as untreated, 0 = no growth, -100 = all killed). The following applies: 10 µM. As for the experimental part: Growth inhibition of the SN12C human tumor cell line is measured as a screen for anti-cancer activity. Cells are grown in 96 well plates and exposed to the test compound for 48 hours. Compounds are tested at a single concentration, which is 10^-5 M for most compounds. The reported endpoint is percent growth (GI% or GIPRCNT), where numbers from 0 - 100% represent growth inhibition, and numbers from -100% - 0 represent cell death. For example, a value of 40 represents 60% growth inhibition. A value of 0 means no net growth occurred over the course of the experiment. A value of -40 indicates 40% of cells at the beginning of the experiment died by the end of the experiment. A value of -100 means all cells are dead at the end of the experiment.
NCI-60 Human Tumor Cell Lines Screen was performed using the standard one-dose NCI protocol, which is described in more detail at https://dtp.cancer.gov/discovery_development/nci-60/default.htm.
Compounds with GIPRCNT values below 10 were considered active. Activity score was based on GIPRCNT using the following formula: […]
Score is 0 for GIPRCNT values of 100 or above, 50 for GIPRCNT values of 0, and 100 for GIPRCNT values of -100.
For the compound `CS/C(=C\c1ccc(C(=O)c2ccc(C)cc2)n1C)S(C)=O` (stereo not given), the growth is 82%.

As to `S=c1nc[nH]c2nc[nH]c12`, the growth was 69.5%.

The test is the same for the next values; noted with them: 10 µM unless noted.
Regarding `CCN(CC)CCO/N=C1\CC(c2ccc(OC)c(OC)c2)Oc2ccccc21` (stereo not given), the growth is 99.1%.

Take `CC1OS(=O)OC1C` (stereo not given): the growth was 95.8% and 95.4%.

For the compound `O=C(O)/C=C/C=C/c1ccccc1`, the growth is 96% and 106%.

Take `Cc1ccc(S(=O)(=O)n2ccnc2)cc1`: the growth is 107%.

As for `CC1CC(O)CC(C)(C)C1.CC1CC(O)CC(C)(C)C1.CC1CC(O)CC(C)(C)C1.CC1CC(O)CC(C)(C)C1.[Ti]` (stereo not given), the growth was 82%.

For the compound `CCC(C)NC(=O)c1ccccc1C` (stereo not given), the growth was 96.5%.

As for `Cc1ccc(C(=O)c2ccc(C)cc2)cc1`, the growth is 92.6% and 103%.

Turning to `COc1ccc2oc3c(ccc[n+]3C)c(=O)c2c1`, the growth is 110%.

Consider `CC(=O)C[n+]1ccccc1Sc1ccc(Cl)cc1`, for which the growth was 49.5%.

Take `N#Cc1c(N)nc2c(c(-c3ccc(Cl)cc3)nn2-c2ccccc2)c1C#N`: the growth was 105% [100 µM].

Consider `COc1ccc(/C=N/NC(N)=S)cc1`, for which the growth is 96.1%.

Turning to `Nc1ccc(O)c(C(=O)O)c1`, the growth was 82% and 103% and 98.7%.

As for `Cc1ccc2cccc([N+](=O)[O-])c2n1`, the growth is 98.8% and 100%.

Take `CN(C)c1ccc(C(=N)c2ccc(N(C)C)cc2)cc1`: the growth was 40.8% and 42.4%.

On to `CC(=O)Nc1ccc(OC(C)=O)cc1`, for which the growth is 20.2% and 102%.

On to `O=C(/C=C/C=C/c1ccc2c(c1)OCO2)N1CCCCC1`, for which the growth was 97.9% and 100%.

`CCOC(=O)C1=CC(=O)CC(C)(C)O1`: the growth is 110% and 102%.

On to `COC1C(OC(N)=O)C(O)C(Oc2ccc3c(O)c(NC(=O)c4ccc(O)c(CC=C(C)C)c4)c(=O)oc3c2C)OC1(C)C` (stereo not given), for which the growth was 106% and 97.3%.

As to `Nc1ccc2ccc(NS(=O)(=O)N3CCCCC3)cc2c1`, the growth was 43.2%.

`CCn1c2ccc(N(C)C)cc2c2cc(N(C)C)ccc21`: the growth was 104%.

Regarding `O=C(O)COc1ccccc1F`, the growth was 98.3%.

As for `O=C(c1ccccc1)C1(Br)CCCCC1`, the growth is 93.6%.

Take `CCOC(=O)C(N)Cc1cc(I)c(O)c(I)c1` (stereo not given): the growth was 103% and 98.7%.

In the case of `CC(=O)Nc1cscc1NC(C)=O`, the growth is 89.1%.

`CCCC(=O)OCC(COC(=O)CCC)OC(=O)CCC`: the growth was 96.9%.

In the case of `CCOCCC(=O)O`, the growth was 103%.

As for `COC(=O)c1nc(N)nc(C(=O)OC)c1C(=O)c1ccc(F)cc1`, the growth is 103%.

For `CCc1ccccc1-n1[nH]c(C)c(C=N)c1=O`, the growth is 106%.

As to `CCOP(C)(=O)/C(Cc1ccc(OC)c(OC)c1)=N\O` (stereo not given), the growth was 103%.

Consider `N=c1sc2ccccc2n1CC(=O)O`, for which the growth was 94.1%.

Consider `CCCCCc1cc[n+](CC(=O)c2ccccc2)cc1`, for which the growth is 99.8% and 103%.

`NCCSSC/C=C\CSSCCN`: the growth is 98.6%.

For the compound `Cc1c(O)nc(N)[nH]c1=O`, the growth was 109%.

For the compound `Cc1c(Cl)cc(Cl)c(N)c1Cl`, the growth is 117%.

With `CCCC(=O)Oc1ccc(CC)cc1`, the growth was 98.5%.

Consider `Cc1cccc(Cl)c1N`, for which the growth was 112%.

Still in this test, the particulars now being: 50 µM.
As to `S=c1nc[nH]c2nc[nH]c12`, the growth was 31.5%.

Staying with this test, now noted: 100 µM.
Turning to `CS/C(=C\c1ccc(C(=O)c2ccc(C)cc2)n1C)S(C)=O` (stereo not given), the growth is 80.9%.
